Laboratory results published in the supplement of paper PMC10849652.
Of roughly 8,800 targets only a part is listed; those with a hit were picked by preference. About 0.5% of all pairs of compound and target were hits.

Key:
Experiment in all cases: log2 fold change, soluble protein after heating vs DMSO (PISA); higher = thermal stabilisation; K562 lysate, 10 uM; active = over 0.2 and 3.5 SD of the protein, either way, in both replicates (recomputed)
erlotinib = compound: C#Cc1cccc(Nc2ncnc3cc(OCCOC)c(OCCOC)cc23)c1 [erlotinib]
Method in brief: (§1)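 Pellets of K562 cells were dounce-homogenised in PBS pH 7.4 with 1 mM MgCl2, and the crude extract was held at 1 mg/mL protein for a 30 min treatment with 10 μM compound. Aliquots were heated for 3 min over 48°C-58°C and pooled before NP-40 was added to 0.5% at 4°C. The supernatant from 21,000xg for 90 min was quantified by TMTpro 16plex LC-MS/MS with channel sums equalised. Values are reported from duplicates as log-two fold change in thermal stability relative to solvent controls.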

[1] = compound: C/C(=N\NC(=O)C1=CC(=CC=C1)S(=O)(=O)N2CCOCC2)/C3=C(C=CC(=C3)Cl)O
Method in brief: as §1

[2] = compound: C1=CC(=CC=C1C2=NC3=C(N2)C=C(C=C3)C(=O)N)OC4=CC=C(C=C4)Cl
Method in brief: as §1

[3] = compound: C1=CC2=C(C=CC(=C2)/C=C\3/C(=O)NC(=NCC4=CC=CS4)S3)N=C1
Method in brief: as §1

[4] = compound: C1=CC2=NC=CN=C2C=C1/C=C/3\C(=O)NC(=O)S3
Method in brief: as §1

[5] = compound: C1=CC=C(C=C1)C2=NC(=C(N2)C3=CC=NC=C3)C4=CC(=C(C=C4)Cl)O
Method in brief: as §1

[6] = compound: C1=CC=C2C(=C1)C3=NNC4=CC=CC(=C43)C2=O
Method in brief: as §1

[7] = compound: C1CCN(C1)C(=O)NC2=CC=CC(=C2)NC3=NC=C(C(=N3)NCCC4=CN=CN4)Br
Method in brief: as §1

[8] = compound: C1CN(CCC1(CC2=CC=C(C=C2)Cl)N)C3=NC=NC4=C3C=CN4
Method in brief: as §1

IRAK-1-4 Inhibitor I = compound: C1COCCN1CCN2C3=CC=CC=C3N=C2NC(=O)C4=CC(=CC=C4)[N+](=O)[O-] [IRAK-1-4 Inhibitor I]
Method in brief: as §1

Measured: log2 fold change

TLE3 isoform 4 (UniProt Q04726)
Chain of UniProt Q04726 (Q04726 whole entry, looked up): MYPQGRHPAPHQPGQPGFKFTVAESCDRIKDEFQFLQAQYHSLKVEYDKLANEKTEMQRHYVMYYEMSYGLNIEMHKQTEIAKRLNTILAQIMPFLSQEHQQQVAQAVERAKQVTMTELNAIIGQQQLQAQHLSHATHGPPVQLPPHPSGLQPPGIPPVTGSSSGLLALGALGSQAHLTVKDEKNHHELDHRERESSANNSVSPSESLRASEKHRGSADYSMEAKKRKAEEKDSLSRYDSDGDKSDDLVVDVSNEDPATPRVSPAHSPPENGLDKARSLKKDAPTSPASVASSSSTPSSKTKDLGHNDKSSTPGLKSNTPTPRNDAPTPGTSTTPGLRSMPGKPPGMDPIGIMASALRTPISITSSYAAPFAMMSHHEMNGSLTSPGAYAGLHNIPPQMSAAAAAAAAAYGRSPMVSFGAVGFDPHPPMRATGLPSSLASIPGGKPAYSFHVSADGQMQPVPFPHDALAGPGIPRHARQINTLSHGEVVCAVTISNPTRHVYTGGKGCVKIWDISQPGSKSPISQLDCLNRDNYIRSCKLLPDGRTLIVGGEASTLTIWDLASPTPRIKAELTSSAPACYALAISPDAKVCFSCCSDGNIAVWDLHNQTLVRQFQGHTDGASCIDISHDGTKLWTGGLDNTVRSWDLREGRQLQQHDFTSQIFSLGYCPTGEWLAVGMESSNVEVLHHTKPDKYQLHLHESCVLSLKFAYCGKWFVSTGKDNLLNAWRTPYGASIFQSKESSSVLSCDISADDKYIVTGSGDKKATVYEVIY
inactive: erlotinib 0.005 | [1] -0.025 | [2] 0.03 | [3] -0.012 | [4] 0 | [5] 0.016 | [6] -0.002 | [7] -0.006 | [8] 0.029 | IRAK-1-4 Inhibitor I -0.016

TTLL12 (UniProt V9GY16)
inactive: erlotinib 0.144 | [1] 0.13 | [2] -0.193 | [3] -0.05 | [4] 0.074 | [5] -0.061 | [6] -0.072 | [7] -0.167 | [8] 0.128 | IRAK-1-4 Inhibitor I 0.229

THOC5 (UniProt Q13769)
inactive: erlotinib 0.013 | [1] -0.105 | [2] 0.036 | [3] -0.035 | [4] 0.008 | [5] -0.001 | [6] -0.016 | [7] 0.005 | [8] 0.001 | IRAK-1-4 Inhibitor I -0.012

TRIM25 (UniProt Q14258)
inactive: erlotinib -0.01 | [1] -0.024 | [2] 0.028 | [3] -0.004 | [4] -0.028 | [5] 0.032 | [6] 0.008 | [7] 0.064 | [8] 0.021 | IRAK-1-4 Inhibitor I -0.009

TUBB6 (UniProt Q9BUF5)
inactive: erlotinib 0.039 | [1] 0.051 | [2] -0.002 | [3] 0.017 | [4] 0 | [5] 0.005 | [6] 0.009 | [7] -0.013 | [8] 0.057 | IRAK-1-4 Inhibitor I -0.003

TTF2 (UniProt Q9UNY4)
Chain of UniProt Q9UNY4 (Q9UNY4 whole entry, looked up): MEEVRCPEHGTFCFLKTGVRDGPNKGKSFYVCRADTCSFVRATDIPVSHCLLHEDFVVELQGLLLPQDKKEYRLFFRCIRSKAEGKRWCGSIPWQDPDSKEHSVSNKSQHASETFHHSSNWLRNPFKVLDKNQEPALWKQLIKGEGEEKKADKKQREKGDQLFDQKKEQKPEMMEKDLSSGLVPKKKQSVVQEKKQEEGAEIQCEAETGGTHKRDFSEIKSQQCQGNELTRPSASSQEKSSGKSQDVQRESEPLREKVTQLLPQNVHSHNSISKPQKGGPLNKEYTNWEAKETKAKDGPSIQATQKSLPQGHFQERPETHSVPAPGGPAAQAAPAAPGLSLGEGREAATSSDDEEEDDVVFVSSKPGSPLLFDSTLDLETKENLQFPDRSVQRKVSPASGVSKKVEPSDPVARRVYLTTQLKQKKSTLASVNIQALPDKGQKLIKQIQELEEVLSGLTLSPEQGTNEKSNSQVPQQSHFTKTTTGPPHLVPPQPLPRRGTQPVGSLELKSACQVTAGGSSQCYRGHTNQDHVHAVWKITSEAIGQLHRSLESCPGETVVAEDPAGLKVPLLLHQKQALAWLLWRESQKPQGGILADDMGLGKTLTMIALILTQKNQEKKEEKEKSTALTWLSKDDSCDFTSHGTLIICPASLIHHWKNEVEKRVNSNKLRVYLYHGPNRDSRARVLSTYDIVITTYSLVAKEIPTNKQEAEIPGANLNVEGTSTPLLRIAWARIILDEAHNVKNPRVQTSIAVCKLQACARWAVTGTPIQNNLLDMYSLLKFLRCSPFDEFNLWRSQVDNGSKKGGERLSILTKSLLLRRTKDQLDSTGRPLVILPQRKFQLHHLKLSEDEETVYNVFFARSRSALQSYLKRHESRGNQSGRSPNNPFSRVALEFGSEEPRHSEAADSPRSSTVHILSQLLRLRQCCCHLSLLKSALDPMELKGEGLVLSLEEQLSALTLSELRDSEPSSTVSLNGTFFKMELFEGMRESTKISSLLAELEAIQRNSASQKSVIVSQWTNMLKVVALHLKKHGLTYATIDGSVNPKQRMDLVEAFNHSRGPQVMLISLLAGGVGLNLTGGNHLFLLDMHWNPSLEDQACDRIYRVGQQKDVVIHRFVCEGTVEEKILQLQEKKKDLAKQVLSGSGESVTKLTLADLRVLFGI
inactive: erlotinib 0.043 | [1] -0.003 | [2] 0.063 | [3] -0.001 | [4] -0.026 | [5] 0.042 | [6] -0.046 | [7] 0.039 | [8] 0.032 | IRAK-1-4 Inhibitor I -0.006

TUBB4A (UniProt M0QYM7)
inactive: erlotinib -0.017 | [1] -0.063 | [2] 0.071 | [3] -0.015 | [4] -0.322 | [5] 0.044 | [6] -0.097 | [7] -0.038 | [8] -0.027 | IRAK-1-4 Inhibitor I 0.025

TXNRD2 (UniProt Q9NNW7)
inactive: erlotinib -0.01 | [1] -0.085 | [2] 0.049 | [3] 0.008 | [4] -0.025 | [5] 0.009 | [6] -0.031 | [7] 0.017 | [8] 0.044 | IRAK-1-4 Inhibitor I -0.007

TNIK isoform 4 (UniProt Q9UKE5)
inactive: erlotinib -0.015 | [1] -0.037 | [2] -0.035 | [3] 0.119 | [4] 0.003 | [5] 0.125 | [6] 0.244 | [7] 0.113 | [8] -0.031 | IRAK-1-4 Inhibitor I -0.019

TTC12 isoform 2 (UniProt Q9H892)
inactive: erlotinib 0.066 | [1] -0.051 | [2] 0.055 | [3] 0.007 | [4] -0.081 | [5] -0.037 | [6] -0.019 | [7] -0.006 | [8] 0.034 | IRAK-1-4 Inhibitor I 0.231

TUBGCP3 (UniProt Q96CW5)
inactive: erlotinib -0.035 | [1] 0.021 | [2] -0.054 | [3] 0.044 | [4] 0.02 | [5] -0.039 | [6] 0.012 | [7] -0.044 | [8] -0.019 | IRAK-1-4 Inhibitor I -0.054

TUBB (UniProt P07437)
inactive: erlotinib 0.029 | [1] -0.017 | [2] 0.014 | [3] -0.006 | [4] 0.008 | [5] 0.008 | [6] -0.03 | [7] 0.006 | [8] 0.043 | IRAK-1-4 Inhibitor I 0.027

TPM1 isoform 4 (UniProt P09493)
Chain of UniProt P09493 (P09493 whole entry, looked up): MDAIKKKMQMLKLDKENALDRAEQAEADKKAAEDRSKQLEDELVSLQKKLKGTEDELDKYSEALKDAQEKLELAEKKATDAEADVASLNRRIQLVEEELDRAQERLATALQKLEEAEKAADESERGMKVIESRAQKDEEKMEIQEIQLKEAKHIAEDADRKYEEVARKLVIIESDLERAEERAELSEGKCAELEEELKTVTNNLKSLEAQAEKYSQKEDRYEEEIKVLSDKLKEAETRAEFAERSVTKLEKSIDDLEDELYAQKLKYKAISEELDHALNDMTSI
inactive: erlotinib -0.126 | [1] -0.004 | [2] 0.005 | [3] 0.018 | [4] 0.114 | [5] -0.026 | [6] -0.015 | [7] 0.014 | [8] -0.052 | IRAK-1-4 Inhibitor I -0.009

TMEM161B (UniProt Q8NDZ6)
Chain of UniProt Q8NDZ6 (Q8NDZ6 whole entry, looked up): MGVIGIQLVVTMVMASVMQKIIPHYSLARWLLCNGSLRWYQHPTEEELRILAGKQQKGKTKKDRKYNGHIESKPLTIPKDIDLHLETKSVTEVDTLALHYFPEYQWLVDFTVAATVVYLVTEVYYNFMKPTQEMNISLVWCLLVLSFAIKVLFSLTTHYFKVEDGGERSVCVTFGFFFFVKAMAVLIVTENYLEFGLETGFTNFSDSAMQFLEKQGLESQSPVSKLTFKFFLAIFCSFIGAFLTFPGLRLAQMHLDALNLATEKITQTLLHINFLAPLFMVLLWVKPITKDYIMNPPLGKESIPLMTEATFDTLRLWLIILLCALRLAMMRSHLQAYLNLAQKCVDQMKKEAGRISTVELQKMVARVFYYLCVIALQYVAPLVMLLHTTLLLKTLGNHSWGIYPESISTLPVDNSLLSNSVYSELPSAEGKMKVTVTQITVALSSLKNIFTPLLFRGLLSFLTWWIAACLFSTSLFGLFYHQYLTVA
inactive: erlotinib 0.051 | [1] -0.08 | [2] -0.017 | [3] 0.174 | [4] 0.007 | [5] -0.068 | [6] -0.133 | [7] 0.052 | [8] -0.01 | IRAK-1-4 Inhibitor I 0.09

TBK1 (UniProt Q9UHD2)
inactive: erlotinib -0.005 | [1] -0.066 | [2] -0.03 | [3] 0.006 | [4] -0.067 | [5] 0.023 | [6] 0.238 | [7] 0.214 | [8] -0.047 | IRAK-1-4 Inhibitor I 0.082

TMEM87B (UniProt Q96K49)
inactive: erlotinib -0.016 | [1] 0.103 | [2] 0.093 | [3] -0.003 | [4] 0.117 | [5] 0.03 | [6] -0.019 | [7] 0.006 | [8] -0.008 | IRAK-1-4 Inhibitor I -0.045

TTC37 (UniProt Q6PGP7)
inactive: erlotinib 0.05 | [1] -0.148 | [2] 0.07 | [3] -0.014 | [4] -0.069 | [5] -0.187 | [6] -0.068 | IRAK-1-4 Inhibitor I 0.051

TPM3 (UniProt P06753)
inactive: erlotinib -0.022 | [1] 0.027 | [2] -0.026 | [3] -0.042 | [4] -0.012 | [5] 0.014 | [6] 0.068 | [7] 0.035 | [8] -0.021 | IRAK-1-4 Inhibitor I -0.019

TRIM11 (UniProt Q96F44)
inactive: erlotinib 0.005 | [1] -0.012 | [2] -0.008 | [3] -0.002 | [4] 0.012 | [5] -0.018 | [6] -0.032 | [7] -0.046 | [8] 0.002 | IRAK-1-4 Inhibitor I 0.043

TTMP isoform 3 (UniProt Q5BVD1)
Chain of UniProt Q5BVD1 (Q5BVD1 whole entry, looked up): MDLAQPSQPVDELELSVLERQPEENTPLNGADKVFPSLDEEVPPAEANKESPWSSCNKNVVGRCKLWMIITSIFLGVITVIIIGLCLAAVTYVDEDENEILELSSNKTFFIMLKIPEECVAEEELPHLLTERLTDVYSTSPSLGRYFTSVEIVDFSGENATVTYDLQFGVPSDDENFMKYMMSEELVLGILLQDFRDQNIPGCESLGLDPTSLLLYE
inactive: erlotinib 0.121 | [1] -0.173 | [2] -0.023 | [3] -0.106 | [4] -0.026 | [5] -0.026 | [6] -0.08 | [7] -0.05 | [8] 0.086 | IRAK-1-4 Inhibitor I 0.193

UBE3B (UniProt Q7Z3V4)
Chain of UniProt Q7Z3V4 (Q7Z3V4 whole entry, looked up): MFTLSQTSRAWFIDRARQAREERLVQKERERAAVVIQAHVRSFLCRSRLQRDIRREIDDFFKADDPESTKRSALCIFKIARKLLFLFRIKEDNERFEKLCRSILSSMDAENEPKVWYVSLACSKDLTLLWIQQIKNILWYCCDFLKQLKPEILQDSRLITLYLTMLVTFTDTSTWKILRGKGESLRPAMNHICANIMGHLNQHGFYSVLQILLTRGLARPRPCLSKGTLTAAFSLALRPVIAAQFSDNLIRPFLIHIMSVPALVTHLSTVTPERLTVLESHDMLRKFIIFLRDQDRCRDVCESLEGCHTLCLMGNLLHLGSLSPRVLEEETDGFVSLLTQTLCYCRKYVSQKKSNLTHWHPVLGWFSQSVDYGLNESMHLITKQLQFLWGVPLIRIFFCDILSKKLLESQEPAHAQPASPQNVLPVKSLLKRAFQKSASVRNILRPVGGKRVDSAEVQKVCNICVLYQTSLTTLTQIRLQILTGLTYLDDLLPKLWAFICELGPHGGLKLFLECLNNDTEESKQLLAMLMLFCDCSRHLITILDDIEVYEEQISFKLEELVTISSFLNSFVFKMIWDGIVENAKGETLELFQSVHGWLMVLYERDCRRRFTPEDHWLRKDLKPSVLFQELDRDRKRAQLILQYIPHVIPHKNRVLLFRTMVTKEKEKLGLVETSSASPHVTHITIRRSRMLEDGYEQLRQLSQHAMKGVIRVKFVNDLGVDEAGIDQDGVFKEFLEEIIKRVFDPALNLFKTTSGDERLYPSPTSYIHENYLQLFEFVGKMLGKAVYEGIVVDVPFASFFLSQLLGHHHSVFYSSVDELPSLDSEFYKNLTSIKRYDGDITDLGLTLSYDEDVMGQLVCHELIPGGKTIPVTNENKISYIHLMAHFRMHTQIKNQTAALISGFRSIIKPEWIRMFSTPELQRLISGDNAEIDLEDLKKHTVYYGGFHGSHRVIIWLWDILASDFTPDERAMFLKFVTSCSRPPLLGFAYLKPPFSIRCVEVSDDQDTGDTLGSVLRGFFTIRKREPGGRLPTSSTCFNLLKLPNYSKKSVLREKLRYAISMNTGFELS
inactive: erlotinib -0.14 | [1] -0.218 | [2] -0.3 | [3] 0.056 | [4] 0.142 | [5] 0.011 | [6] -0.022 | [7] -0.04 | [8] -0.12 | IRAK-1-4 Inhibitor I 0.019

TPP2 (UniProt Q5VZU9)
inactive: erlotinib 0.043 | [1] -0.036 | [2] 0.086 | [3] -0.012 | [4] 0 | [5] 0.131 | [6] -0.013 | [7] 0 | [8] 0.066 | IRAK-1-4 Inhibitor I 0.005

UFM1 (UniProt P61960)
Chain of UniProt P61960 (P61960 whole entry, looked up): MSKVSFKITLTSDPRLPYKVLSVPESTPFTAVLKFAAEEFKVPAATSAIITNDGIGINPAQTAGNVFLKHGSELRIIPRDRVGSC
inactive: erlotinib 0.035 | [1] 0.078 | [2] -0.003 | [3] 0.085 | [4] 0.029 | [5] -0.013 | [6] 0.123 | [7] 0.066 | [8] 0.013 | IRAK-1-4 Inhibitor I -0.009

TIAL1 isoform 2 (UniProt Q01085)
inactive: erlotinib 0.015 | [1] -0.001 | [2] 0.023 | [3] -0.015 | [4] -0.019 | [5] -0.035 | [6] 0.059 | [7] 0 | [8] 0.017 | IRAK-1-4 Inhibitor I 0.058

UBR3 isoform 4 (UniProt Q6ZT12)
inactive: erlotinib 0.016 | [1] 0.044 | [2] 0.016 | [3] 0.027 | [4] 0.005 | [5] 0.005 | [6] -0.07 | [7] -0.063 | [8] 0.032 | IRAK-1-4 Inhibitor I -0.007

TCF12 isoform 3 (UniProt Q99081)
inactive: erlotinib -0.001 | [1] -0.025 | [2] 0.081 | [3] 0.006 | [4] -0.004 | [5] -0.017 | [6] 0.003 | [7] -0.063 | [8] 0.006 | IRAK-1-4 Inhibitor I 0.051

TYMS (UniProt P04818)
Chain of UniProt P04818 (P04818 whole entry, looked up): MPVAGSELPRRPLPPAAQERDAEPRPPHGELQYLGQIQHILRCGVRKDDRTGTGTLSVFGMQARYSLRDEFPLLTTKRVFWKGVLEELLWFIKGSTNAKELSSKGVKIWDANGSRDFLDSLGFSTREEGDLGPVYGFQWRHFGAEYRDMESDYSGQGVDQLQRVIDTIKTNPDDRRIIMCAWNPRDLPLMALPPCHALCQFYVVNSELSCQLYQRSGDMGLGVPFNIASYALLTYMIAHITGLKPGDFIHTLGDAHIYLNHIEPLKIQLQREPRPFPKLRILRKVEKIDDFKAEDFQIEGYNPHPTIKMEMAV
inactive: erlotinib 0.016 | [1] 0.041 | [2] 0.011 | [3] -0.032 | [4] 0.032 | [5] -0.026 | [6] 0.019 | [7] 0.035 | [8] -0.004 | IRAK-1-4 Inhibitor I -0.008

TTC38 (UniProt Q5R3I4)
inactive: erlotinib 0.037 | [1] 0.015 | [2] 0.009 | [3] 0.039 | [4] 0.007 | [5] 0.035 | [6] -0.022 | [7] -0.003 | [8] 0.068 | IRAK-1-4 Inhibitor I -0.004

TMPO (UniProt P42167)
Chain of UniProt P42167 (P42167 whole entry, looked up): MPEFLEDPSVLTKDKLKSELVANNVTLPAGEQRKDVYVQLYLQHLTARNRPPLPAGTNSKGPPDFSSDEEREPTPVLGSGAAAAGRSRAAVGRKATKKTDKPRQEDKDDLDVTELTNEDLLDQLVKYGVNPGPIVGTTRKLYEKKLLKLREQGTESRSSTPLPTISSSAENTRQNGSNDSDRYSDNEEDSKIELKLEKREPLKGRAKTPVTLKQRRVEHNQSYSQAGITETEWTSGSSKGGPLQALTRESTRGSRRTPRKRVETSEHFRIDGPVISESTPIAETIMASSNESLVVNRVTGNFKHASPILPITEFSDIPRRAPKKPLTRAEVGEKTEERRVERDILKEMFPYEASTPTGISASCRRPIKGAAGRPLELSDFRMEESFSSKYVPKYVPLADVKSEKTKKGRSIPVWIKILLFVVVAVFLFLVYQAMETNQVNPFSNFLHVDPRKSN
inactive: erlotinib -0.016 | [1] 0.021 | [2] -0.021 | [3] -0.027 | [4] 0.014 | [5] -0.029 | [6] -0.073 | [7] -0.019 | [8] -0.032 | IRAK-1-4 Inhibitor I -0.002
